D2 antagonist: HTS Assay for Allosteric Antagonists of the Human D2 Dopamine Receptor: Primary Screen for Antagonists. HEK293 TREx D2 cells, calcium flux, dopamine EC80. inhibition, % at 10 µM. 340,000 compounds, 2% hits. AID 485344, 2010; in the data active = inhibition above about 30%; inactive = below that, where a call was filed; also: 0% is about no effect
Target sequence (P14416 whole entry, looked up): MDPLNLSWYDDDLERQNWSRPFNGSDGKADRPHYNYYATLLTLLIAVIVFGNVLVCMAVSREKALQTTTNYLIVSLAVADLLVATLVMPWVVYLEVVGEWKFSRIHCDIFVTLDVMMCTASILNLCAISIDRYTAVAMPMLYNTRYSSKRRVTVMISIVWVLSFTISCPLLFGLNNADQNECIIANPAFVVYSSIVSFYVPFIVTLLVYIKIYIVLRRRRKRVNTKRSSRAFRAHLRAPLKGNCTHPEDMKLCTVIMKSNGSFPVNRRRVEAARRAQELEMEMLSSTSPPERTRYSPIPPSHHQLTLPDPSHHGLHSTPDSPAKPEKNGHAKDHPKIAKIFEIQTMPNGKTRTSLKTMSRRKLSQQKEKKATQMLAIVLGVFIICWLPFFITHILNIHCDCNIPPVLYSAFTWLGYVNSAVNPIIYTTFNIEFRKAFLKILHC
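Antagonism is scored as inhibition of an EC80 dopamine-evoked calcium signal in a force-coupled, tetracycline-inducible HEK293 T-REx D2 line, with compound present 180 s before agonist.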
D2 PAM-1: HTS Assay for Positive Allosteric Modulators of the Human D2 Dopamine Receptor: Primary Screen for Potentiators | D(2) dopamine receptor (Homo sapiens), P14416 | HEK293 T-REx D2, calcium flux, EC20 dopamine potentiation | potentiation, % at 10 µM | 340,000 compounds, 0.34% hits;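 active = potentiation over 3 SD above the plate norm, cut at about 30% in these data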; also: 0% is about no effect
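Cells plated with tetracycline inducer and held overnight at 30 C; calcium dye loaded 30–90 min at room temperature; baseline taken, compound added and read 180 s; EC20 dopamine then added and read 180 s.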
D2 ag-1: HTS Assay for Allosteric Agonists of the Human D2 Dopamine Receptor: Primary Screen for Agonists | HEK293 T-REx D2 cells, calcium flux agonist mode | activation, % at 2 µM | 340,000 compounds, 0.53% hits | AID 485358, 2010;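 active = activation over 3 SD above normal in the single-dose calcium agonist read, cut at about 30% in these data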; also: 0% is about no effect
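Agonism is scored from calcium flux in a force-coupled, inducible HEK293 cell line expressing D2, read kinetically for 180 s after compound addition against dopamine controls.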
D2 ag-2: Beta-Arrestin HTS for Positive Allosteric Modulators of the Human D2 Dopamine Receptor: Agonists; activation, % (concentration not given with the values); D(2) dopamine receptor (Homo sapiens), P14416; 360,000 compounds, 0.084% hits; DiscoveRx PathHunter D2 beta-arrestin, luminescence, 90 min; 100% = 57 uM dopamine signal; in the data active = activation above about 40%; inconclusive = between about 15% and that limit
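Agonist mode: compounds alone added to overnight-plated D2 PathHunter cells for 90 min at 37 C, with 57 uM final dopamine (EC100) defining full response. Beta-arrestin recruitment detected by chemiluminescent reagent, read after 1 h at ambient temperature.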
D2 PAM-2: Beta-Arrestin HTS for Positive Allosteric Modulators of the Human D2 Dopamine Receptor: Potentiators; DiscoveRx D2 beta-arrestin cells, luminescence, 90 min; 100% = 57 uM dopamine signal; potentiation, % (test concentration not listed); 360,000 compounds, 0.23% hits; AID 624464, 2012; in the data active = potentiation above about 50%; inconclusive = mostly about 30% to 49%
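D2 cells co-treated with compound plus 50 nM dopamine (EC20) for 90 min at 37 deg C to detect potentiation. Beta-arrestin recruitment was read as enzyme-fragment luminescence after 1 h at ambient temperature. Full response was set by 57 uM dopamine.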
Active calls of the source: *; ? = inconclusive; . = no result given. The list is not random: actives were taken first. Their share in the collection is about 2.4%.

SMILES	D2 antagonist	D2 PAM-1	D2 ag-1	D2 ag-2	D2 PAM-2
O=C(CN1CCN(Cc2ccccc2F)C1=O)NC1CCCC1	40.0*	2.2	-0.2	-3.9	-9.5
Cc1ccc(CC(=O)O/N=C(\N)Cc2ccc([N+](=O)[O-])cc2)cc1	-16.0	-5.9	-1.1	6.7	11.8
O=C(CCCC(=O)OCC(=O)c1ccc(F)cc1)Nc1cc(C(F)(F)F)ccc1Cl	46.9*	-20.1	0.6	-4.0	0.0
CNCCOc1ccccc1-c1ccccc1	45.0*	-22.0	0.8	2.5	-33.0
CC(C)(C)OC(=O)CNC(=O)c1[nH]cnc1C(=O)NC(c1ccccc1)c1ccccc1	-20.8	-24.7	48.2*	-0.5	-4.0
O=C(CSc1nc(N2CCOCC2)nc(N2CCOCC2)n1)Nc1ccc(Cl)cc1Cl	33.1*	1.5	0.7	-5.4	-7.2
CCOc1ccccc1-c1nc(CN2CCCN(C(=O)c3ccco3)CC2)c(C)o1	32.8*	-24.1	-1.1	-6.4	-51.3
O=C(NC(=S)NNC(=O)c1ccc(Cl)cc1Cl)c1cccnc1	-0.5	1.1	0.9	2.4	-28.2
O=C1C2CCCN2C(=O)N1CCCN1CCN(c2cccc(Br)c2)CC1 (stereo unspecified)	-17.2	18.4	-0.5	2.7	-5.1
CCOC(=O)N1CCC(Nc2c(Nc3ccc(C)c(C)c3)c(=O)c2=O)CC1	57.0*	-25.6	-1.5	1.3	-18.1
Cc1cccc(NC(=S)NC2CC3CCC(C2)N3Cc2ccco2)c1 (stereo unspecified)	38.8*	-19.6	0.3	-0.1	-27.7
CCC(=O)Oc1ccc(C(=O)Nc2c[nH]c(=O)[nH]c2=O)cc1	34.6*	-1.8	1.7	-2.1	8.4
COc1ccc(S(=O)(=O)N2CCN(C(=O)CCCN3C(=O)NC4(CCCC4)C3=O)CC2)cc1	-0.9	4.5	1.1	0.3	-0.7
COc1ccc(C2C(O)C(c3c[nH]c4ccccc34)=NN2C(=O)CCl)cc1 (stereo unspecified)	31.6*	-4.2	0.0	-4.4	5.6
Cc1cc(NC(=O)CCC(=O)N(CCC(C)C)C(C(=O)NC2CCCC2)c2ccccc2C)no1 (stereo unspecified)	51.5*	-2.2	1.2	7.9	-1.4
O=C(/C=C/c1ccco1)NCCc1ccccc1	31.7*	-6.2	-0.3	-2.7	0.2
O=C(Cc1ccccc1)Nn1c(O)c(/C=C2\C=Nc3ccccc32)sc1=S	-12.5	-3.0	34.0*	-2.1	-13.0
O=C(CSc1nc(C2CCCCC2)nc2ccccc12)NCc1ccco1	66.7*	-9.7	-0.7	-3.0	-2.5
COc1ccc(-c2nc(CSCC(=O)N3CCc4ccccc4C3)c(C)o2)cc1OC	45.3*	22.2	0.4	-7.1	-9.7
Clc1cccc(-n2cc(-c3ccccc3)c3c(N4CCCCC4)ncnc32)c1	.	13.3	0.1	.	.
CCN(CC)c1ccc(CN(C(=O)c2cccs2)C2CCS(=O)(=O)C2)cc1 (stereo unspecified)	30.1*	9.1	0.1	-4.6	-14.3
O=C(COC(=O)c1ccc(O)cc1)Nc1cc(C(F)(F)F)ccc1Cl	-0.2	-2.8	2.7	6.4	-4.2
N#C/C(=C\c1ccncc1)c1nc2ccccc2[nH]1	-6.2	2.5	1.8	9.0	21.1
CC(C)OC(=O)CSc1nnc2c3ccccc3n(C)c2n1	37.2*	6.7	-1.5	-2.9	-0.8
O=C(NCc1cccs1)c1csc(COCCO)n1	.	.	.	-2.1	-16.1
SMILES	D2 antagonist	D2 PAM-1	D2 ag-1	D2 ag-2	D2 PAM-2
COc1ccc(-c2cc(C(=O)N3CCOCC3)no2)cc1	34.6*	-14.8	-0.6	-3.2	1.1
O=C(CSc1cccc(C(F)(F)F)c1)NC(=O)c1ccccc1	0.1	-7.4	-1.8	-1.6	-12.6
O=C(NCc1ccccc1Br)c1cnc2sc(N3CCCCCC3)nn2c1=O	.	11.9	-0.1	.	.
CN1CCN(NC(=O)CSc2ccc(Cl)cc2Cl)CC1	45.8*	2.6	0.4	-2.3	-4.2
N/C(=N\OC(=O)c1ccc2c(c1)OCO2)c1cccnc1	-4.9	-5.4	-0.2	?	79.1*
CC(C)CC(NC(N)=O)C(=O)NCc1ccccc1Cl (stereo unspecified)	4.1	37.9*	-0.1	1.2	-3.5
COc1cccc(C(=O)O/N=C(\N)c2ccc(C)cc2)c1	-12.3	13.2	-0.7	-0.2	?
Cc1cc(C(=O)CSc2nnc(-c3ccc(F)cc3)o2)c(C)n1CC1COc2ccccc2O1 (stereo unspecified)	41.2*	-8.5	-0.2	-0.7	-4.2

Source: PubChem BioAssay
